Bioassay records as filed in PubChem.
This is a sample that favours compounds with a hit; in the whole collection about 1.4% have one here.
AID504770 – growth inhibition of E. coli YBA685, primary screen, V. cholerae RctB inhibitors | E. coli YBA685 rctB-dependent plasmid, OD600 growth, 3 h; active compounds read low | z-score (test concentration not listed) | actives 0.27% (n = 130,000); in the data active = z-score below about -2, passing the limit was not always enough
Polio RdRp inh – poliovirus RdRp elongation inhibitors, primary screen, biochemical, fluorescence polarization, total intensity; Genome polyprotein (Poliovirus type 1 (strain Mahoney)), P03300; poliovirus polymerase elongation; active compounds read low; % elongation, % (compound at 16.7 µg/mL); actives 0.66% (n = 150,000); AID 588519, 2011; in the data active = % elongation below about 90%
MenB inh – M. tuberculosis MenB inhibitors, primary screen, biochemical, absorbance. MenB enzyme assay, absorbance read-out. inhibition, % (no concentration beside the values). actives 0.43% (n = 100,000); in the data active = inhibition above about 21%, passing the limit was not always enough
Target sequence (P9WNP5 whole entry, looked up): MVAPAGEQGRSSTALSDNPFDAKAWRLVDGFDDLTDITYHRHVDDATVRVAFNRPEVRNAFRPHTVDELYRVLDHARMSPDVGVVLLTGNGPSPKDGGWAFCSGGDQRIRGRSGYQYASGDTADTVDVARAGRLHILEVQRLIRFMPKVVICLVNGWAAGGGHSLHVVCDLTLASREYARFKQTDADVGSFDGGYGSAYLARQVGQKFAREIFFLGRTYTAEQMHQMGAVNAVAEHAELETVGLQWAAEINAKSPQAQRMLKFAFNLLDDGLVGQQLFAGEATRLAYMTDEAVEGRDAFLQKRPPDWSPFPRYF
MbtI inh – MbtI salicylate synthase inhibitors, primary screen, biochemical, fluorescence intensity | inhibition, % (no concentration beside the values) | actives 0.89% (n = 100,000) | P9WFX0 | purified MbtI enzyme, fluorescence intensity read-out; in the data active = inhibition mostly above about 56%, no sharp cut-off; inactive = mostly below about 77%
* marks the source's active call; other numbers are inactive results.

Results for CN(C)c1ccc(C(=C2C=CC(=[N+](C)C)C=C2)c2ccc(N(C)C)cc2)cc1 ?
AID504770: 5.65; Polio RdRp inh: 98.0; MenB inh: 5.9; MbtI inh: 9.2

Results for Clc1ccc(COn2nnc3ccccc32)cc1 ?
AID504770: -0.55; Polio RdRp inh: 103.0; MenB inh: -29.3; MbtI inh: -5.3

How did O=C(c1cc(=O)[nH]c2ccccc12)N1CCCc2ccccc21 do in these assays?
AID504770: -0.5; MenB inh: -4.6; MbtI inh: -1.8

Results for CC1CC(C)CN(C(=O)CSc2nnc(COc3ccc(Cl)cc3)o2)C1 (centres undefined) ?
AID504770: -0.35

How did CCOC(=O)C1=C(C)NC(C)=C(C(=O)OCC)C1C(=O)OCn1nnc2ccccc2c1=O do in these assays?
AID504770: 0.85; Polio RdRp inh: 97.0; MenB inh: -27.9; MbtI inh: 12.9

Results for COc1ccc(N2C(=O)C=CC2=O)cc1OC ?
AID504770: -0.55; Polio RdRp inh: 100.0; MbtI inh: 94.2*

How did O=C(CC1Sc2ncnn2C1=O)Nc1ccc(Br)cc1 (centres undefined) do in these assays?
AID504770: 1.65; MbtI inh: 99.3*

How did CN1CCN(S(=O)(=O)c2ccccc2C(F)(F)F)CC1 do in these assays?
AID504770: -0.3; Polio RdRp inh: 89.0*; MenB inh: -12.5; MbtI inh: 3.8

How did S=C(c1ccc(Cl)cc1)N1CCCCC1 do in these assays?
AID504770: 0.5; Polio RdRp inh: 99.0; MenB inh: -74.6; MbtI inh: 39.0

Results for O=c1c(Cl)c(Cl)cnn1-c1ccc(C(F)(F)F)cn1 ?
AID504770: 1.9; Polio RdRp inh: 88.0*; MenB inh: -31.3; MbtI inh: 20.5

Results for CC(C)COC(=O)/C=C/c1ccccc1 ?
AID504770: 1.95; Polio RdRp inh: 98.0; MenB inh: -27.7; MbtI inh: -4.5

Results for CC1=NN(c2ccccc2)C(=O)C1C1C(=O)N(c2ccccc2)N=C1C (centres undefined) ?
AID504770: -0.5; Polio RdRp inh: 103.0; MenB inh: -2.7; MbtI inh: 5.2

What do the screens show for `O=C1CN(/N=C/c2ccc(-c3ccc([N+](=O)[O-])cc3)o2)C(=O)N1`?
Polio RdRp inh: 100.0; MenB inh: -4.5; MbtI inh: 17.1

Results for CCSc1cc(C(F)(F)F)nc2cc(C(C)(C)C)nn12 ?
AID504770: 0.4; Polio RdRp inh: 100.0; MenB inh: -9.9; MbtI inh: 86.5*

Results for Cc1ccc2cccc(I)c2n1 ?
AID504770: -2.5*; Polio RdRp inh: 103.0; MenB inh: -4.8; MbtI inh: 11.8

What do the screens show for `COC(=O)C(CO)NS(=O)(=O)c1ccc(C)cc1` (centres undefined)?
AID504770: -0.9

Results for Nc1ccc(N2CCOCC2)c2nonc12 ?
AID504770: 0; Polio RdRp inh: 85.0*; MenB inh: -139.9; MbtI inh: 18.0

Results for CC(C)C(=O)Oc1ccc2c3c(c(=O)oc2c1)CCC3 ?
AID504770: -0.95; Polio RdRp inh: 104.0; MenB inh: 0.0; MbtI inh: -14.1

What do the screens show for `CCC(Sc1nc2c(c(=O)[nH]1)CCC2)C(=O)Nc1cccc(OC)c1` (centres undefined)?
AID504770: -1.05; Polio RdRp inh: 102.0; MenB inh: 5.3; MbtI inh: 95.8*

Results for CCC(=O)N1c2ccc(S(=O)(=O)NC(C)C)cc2CC1C (centres undefined) ?
AID504770: -0.05; Polio RdRp inh: 100.0; MenB inh: -1.0; MbtI inh: -19.5

Results for N#C/C(=C(/O)C1CC1)c1nc2ccccc2s1 ?
AID504770: -0.95; Polio RdRp inh: 101.0; MbtI inh: 91.5*

Results for Cc1sc(Nc2ccccc2)nc1-c1ccccc1 ?
AID504770: 0.5; Polio RdRp inh: 101.0; MenB inh: -6.9; MbtI inh: -2.1

What do the screens show for `O=C(NCc1ccccc1)C1CCC1`?
AID504770: -0.45; Polio RdRp inh: 102.0; MenB inh: -3.3

Results for Cc1nc2cccnc2n1CCNC(=O)Nc1cccc2ccccc12 ?
AID504770: 0.9; Polio RdRp inh: 101.0; MenB inh: 27.3*; MbtI inh: 39.0

How did Cc1cccc(C)c1OCc1nc2c3cnn(-c4ccccc4Br)c3ncn2n1 do in these assays?
Polio RdRp inh: 111.0

What do the screens show for `COc1ccccc1OCCNc1ncnc2sccc12`?
AID504770: 0.75; Polio RdRp inh: 104.0; MenB inh: -4.8; MbtI inh: 3.9

Results for O=C1Nc2ccccc2/C1=N\N1C(=O)/C(=C/c2ccccc2)N=C1c1ccccc1 ?
AID504770: -1.1; Polio RdRp inh: 88.0*; MenB inh: -56.7

Results for O=C(Cc1nc2ccccc2[nH]1)Oc1ccccc1 ?
AID504770: -1.6; Polio RdRp inh: 75.0*; MenB inh: 7.1

Results for CN(C)S(=O)(=O)c1cccc(-c2nnc3n2N=C(c2ccccc2)C(CC(=O)O)S3)c1 (centres undefined) ?
AID504770: -0.6; Polio RdRp inh: 75.0*; MenB inh: 0.4; MbtI inh: 99.2*

How did CC1=C(C(=O)Nc2ccccc2)C(c2ccco2)C(C#N)=C(SCC(=O)Nc2ccccc2)N1 (centres undefined) do in these assays?
AID504770: -0.4; Polio RdRp inh: 102.0; MenB inh: 39.4*; MbtI inh: 16.9

How did C=CCN(CC=C)C(=O)c1cccc(OC)c1 do in these assays?
AID504770: 0.45; Polio RdRp inh: 105.0; MenB inh: 1.4

What do the screens show for `CCc1nn2c(=O)cc(COC(=O)c3ccc4c(c3)OCO4)nc2s1`?
Polio RdRp inh: 104.0

Results for CCOC(=O)C1CCCN(c2c(N)n(CC)c(=O)[nH]c2=O)C1 (centres undefined) ?
AID504770: 0.5; Polio RdRp inh: 103.0; MenB inh: -12.0; MbtI inh: 12.8

What do the screens show for `COc1ccc(CN(CC(=O)NC2CCCC2)C(=O)Cn2nnc(-c3ccc(OC)cc3)n2)cc1`?
AID504770: 0.75; Polio RdRp inh: 102.0; MenB inh: 32.7*; MbtI inh: 2.1

How did CCN(CC)S(=O)(=O)c1ccc2oc(Sc3cc(C)c(C#N)c4nc5ccccc5n34)nc2c1 do in these assays?
AID504770: -0.45; Polio RdRp inh: 108.0; MenB inh: -29.8; MbtI inh: 2.8

Results for CN1CCN(c2ccc(Nc3ccnc4cc(Cl)ccc34)cc2Cl)CC1 ?
AID504770: -0.25; Polio RdRp inh: 89.0*; MenB inh: -0.1

How did CCN(CC)CCNC(=O)c1ccc2c(=O)n3nc(Nc4ccccc4)sc3nc2c1 do in these assays?
Polio RdRp inh: 81.0*

What do the screens show for `CCCCCOc1ccc(C(=O)CCN2CCOCC2)cc1`?
AID504770: 0.05; Polio RdRp inh: 103.0; MenB inh: -7.4; MbtI inh: 92.3*

How did O=C1NC2(CCCCC2)C(=O)N1c1ccc(C(F)(F)F)cc1 do in these assays?
AID504770: 0.1; Polio RdRp inh: 99.0; MenB inh: -38.1; MbtI inh: -13.9

Results for Cc1ccnc2nc(C(=O)NCC3COc4ccccc4O3)nn12 (centres undefined) ?
AID504770: 0.05; Polio RdRp inh: 98.0; MenB inh: -12.1; MbtI inh: -38.3

How did CSC(C)C(=O)C1=C(O)c2ccccc2C1=O (centres undefined) do in these assays?
AID504770: 1.65
